In the library only some 11% were active in any assay of this set; here they are far more common.
ALDH1A1 inh: ALDH1A1 (human) enzyme inhibition; Purified ALDH1A1, NADH fluorescence, propionaldehyde substrate; Potency, µM (top dose mostly 75.3 µM), for inactives: at the highest dose activity, negative = inhibition, most hits filed as inhibitors; 7.3% of 220,000 active; AID 1030; active = well fitted inhibition curve with a large enough effect, not every such curve was filed as active; inconclusive = small, poorly fitted or top-dose-only effect, or another doubt; inactive = no such curve, though single readings can be large or run the other way;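 also: potency is read from the fitted curve at half-maximal effect; plate controls were no enzyme wells and a reference inhibitor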
PNC inhibitor: inhibitors of perinucleolar compartment assembly; AID 2417; 3.1% of 140,000 active; activity change (PNC), negative = inhibition, % at 10 µM; PC3M PTB-GFP, PNC prevalence imaging, 16 h; hits give low values;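 active = readout at or below -70, meaning at least 70% loss of cells showing the perinucleolar compartment, a nuclear body marking cancer cells; inconclusive = readout between -30 and a set limit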;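 also: plate controls were DMSO wells for no effect and camptothecin positive control wells for full effect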
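Read-out is percentage of cells bearing a perinucleolar compartment, from automated 20x imaging of fixed, Hoechst-stained PC3M PTB-GFP cells. Cells were seeded 4 h, then exposed 16 h to compound (23 nl of library stock) in duplicate plates.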
HPGD inh: inhibitors of human 15-hydroxyprostaglandin dehydrogenase (HPGD); Potency, µM, without a hit: at the top dose activity change, negative = inhibition, most hits filed as inhibitors; 4.3% of 150,000 active; purified HPGD, NADH fluorescence kinetic, PGE2 substrate; P15428; AID 894; active = well fitted inhibition curve with a large enough effect, not every such curve was filed as active; inconclusive = small, poorly fitted or top-dose-only effect, or another doubt; inactive = no such curve, though single readings can be large or run the other way; also: potency is read from the fitted curve at half-maximal effect
Target sequence (P15428 whole entry, looked up): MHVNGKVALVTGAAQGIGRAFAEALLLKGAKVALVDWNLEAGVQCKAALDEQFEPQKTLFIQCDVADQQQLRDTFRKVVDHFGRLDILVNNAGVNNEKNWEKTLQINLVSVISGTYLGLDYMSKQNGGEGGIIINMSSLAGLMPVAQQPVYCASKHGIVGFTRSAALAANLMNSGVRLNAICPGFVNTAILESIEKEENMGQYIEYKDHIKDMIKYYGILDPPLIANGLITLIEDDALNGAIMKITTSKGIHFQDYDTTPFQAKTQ
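20 nM HPGD preincubated 15 min at room temperature with compound in 50 mM Tris-HCl pH 8, 0.01% Tween 20. Started with 1 mM NAD+ and 30 uM prostaglandin E2; NADH fluorescence (360/450 nm) read 5 times over 30-s intervals, last minus first.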
IMPase Li cell: membrane-permeable IMPase blocker, potentiated with lithium. 0.35% of 210,000 active. CHO-M1 cells, IP1 TR-FRET (IP-One), carbachol + lithium. AID 1457. Potency, µM (top dose mostly 59.4 µM), for inactives: at the highest dose activity, negative = IMPase inhibition, actives largely listed as inhibitors;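 also: IP1 builds up when IMPase is blocked and the TR-FRET signal falls; potency is read from the fitted curve at half-maximal effect; plate controls were basal vehicle for no effect and high inhibitor control for full effect; nearly all actives have a fitted effect of over 50% in size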
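CHO cells stably expressing M1 receptor (2000/well) were cultured 16–30 h, then exposed to compounds with a small lithium addition for 30 min at 37C. IP1 was measured by TR-FRET competition; AC50 from Hill fits.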
ALOX12 inhib: 12-hLO (ALOX12) enzyme inhibition; 0.12% of 150,000 active; Potency, µM (series often up to 57.1 µM), without a hit: at the highest dose activity change, negative = inhibition, actives largely listed as inhibitors; P18054; purified 12-hLO, xylenol orange hydroperoxide absorbance; also: potency is read from the fitted curve at half-maximal effect; nearly all actives have a fitted effect of over 55% in size
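150 nM 12hLO, 25 mM Hepes pH 7.0 + 0.01% Triton X-100; cpd preinc 15 min RT; 40 uM arachidonic acid, 30 min RT; Fe-XO 30 min; A573/A405 ratio as read-out.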
IMPase cell inh: cell-permeable inhibitors of inositol monophosphatase (IMPase); P97697; CHO-M1 cells, IP1 accumulation, HTRF TR-FRET ratio; inhibition (IP1 accumulation), % at 46.1 µM; 120,000 tested, under 10 active; AID 901; active = well fitted curve in the direction sought with a large enough effect in the signal ratio, not every such curve was filed as active; inconclusive = small, poorly fitted or top-dose-only effect, or a change in a side signal; inactive = no such curve, though single readings can be large or run the other way; the % refers to the signal ratio;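 also: cells stimulated with carbachol in lithium chloride buffer; plate controls were DMSO basal wells for no effect and reference inhibitor wells for full effect; higher means more IMPase inhibition seen as more IP1 and lower FRET ratio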
Target sequence (P97697 whole entry, looked up): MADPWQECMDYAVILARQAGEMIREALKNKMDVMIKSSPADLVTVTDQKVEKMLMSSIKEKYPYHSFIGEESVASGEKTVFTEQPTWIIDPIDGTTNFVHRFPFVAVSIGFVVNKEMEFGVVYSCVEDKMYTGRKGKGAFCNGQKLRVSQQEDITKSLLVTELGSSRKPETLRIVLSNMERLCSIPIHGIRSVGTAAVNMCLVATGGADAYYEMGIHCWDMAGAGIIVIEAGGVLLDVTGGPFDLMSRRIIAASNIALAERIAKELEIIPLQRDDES
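Carbachol-driven Gq signalling in CHO-M1 cells (2000/well) generates IP1. Compounds that block IMPase raise IP1 and so reduce the FRET signal from Eu-anti-IP1 and d2-IP1 after a 10 min room-temperature lysis.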
Starred values were filed as active, the others as inactive; u = inconclusive; x = not tested or not shown; [ ] = another dose, or the depositor's remark. Unless noted, calls follow the shape of the dose curve; as a rule, active = well fitted curve in the direction sought with a large enough effect; inconclusive = small, poorly fitted or top-dose-only effect, or another doubt; inactive = no such curve, though single readings can be large; an effect the other way counts as inactive or inconclusive. Unless noted, % is scaled to controls: 0 for no effect and ±100 for the full control effect.

SMILES	ALDH1A1 inh	PNC inhibitor	HPGD inh	IMPase Li cell	ALOX12 inhib	IMPase cell inh
ClCc1csc(-c2ccc(Cl)cc2)n1	-9%	-113*	-5%	-15%	0%	x
O=C(NC(=S)Nc1ccc(S(=O)(=O)N2CCCC2)cc1)c1cccs1	13%	13	u	-3%	u	x
NC(=O)COC(=O)CNC(=O)c1sc2ccccc2c1Cl	22µM*	x	x	u	x	x
CCC(c1nnc(SCC(=O)Nc2cc(Cl)ccc2C#N)n1C1CCCCC1)N(C)C (stereo not drawn)	4%	-107*	-14%	-5%	-1%	x
O=[N+]([O-])c1cc(-c2nnc(Nc3ccccc3)c3ccccc23)ccc1N1CCOCC1	u	-28	14µM*	4%	0%	-9
Cc1ccc(C)c(-n2nnnc2SCC(=O)Nc2cccc(-c3nnc4n3CCCCC4)c2)c1	7.1µM*	5	-17%	-1%[38.3 µM]	0%	-1
CC(C)Oc1ccccc1C1CC(=O)Nc2cc3c(cc21)OCCO3 (stereo not drawn)	2%	-97*	-11%	3%[38.3 µM]	-11%	6
O=C(COc1ccc(Cl)cc1Cl)NCc1ccco1	0%	37	u	-10%[38.3 µM]	-14%	0
Cc1ccc2c(c1)N(CC(=O)O)C(=O)CO2	-6%	-4	-6%	-11%[38.3 µM]	1%	u
CC(C)(C)NC(=O)[C@@H]1C[C@H]2CCCC[C@@H]2CN1C[C@H](O)[C@H](Cc1ccccc1)NC(=O)[C@@H](CC(N)=O)NC(=O)c1ccc2ccccc2n1	1%[20.9 µM]	x	-6%	-3%	1%[25.6 µM]	-2[20.6 µM]
CC(C)(C)NC(=O)CSc1ncnc2c1nnn2Cc1ccccc1Cl	u	-26	32µM*	-21%[38.3 µM]	-7%	-7
C[C@@H]1C[C@](C)(C(=O)c2ccc3c(c2)OCO3)C=C1c1ccc2c(c1)OCO2	-10%	x	3%	-4%	x	x
CCOC(=O)c1ccc(-n2c(CN3CCN(CC)CC3)nc3ccc([N+](=O)[O-])cc3c2=O)cc1	u	x	x	8%	x	x
CCn1nnc(NC(=O)c2cccnc2Cl)n1	19%	42	-2%	43%[38.3 µM]	3%	-9
COc1c(Cl)cc(C(=O)Nc2ccccc2C(=O)O)cc1Cl	13µM*	45	14µM*	-3%[38.3 µM]	2%	8
Cc1ccccc1-c1nsc(SCC(=O)NCc2ccc3c(c2)OCO3)n1	22µM*	24	-18%	-11%	-1%	-15
O=C1C2C3C=CC(CO)(O3)C2C(=O)N1c1ccc(-c2ccccc2)cc1 (stereo not drawn)	0.13µM*	u	1.4µM*	12%[38.3 µM]	u	-3
CCCN1C(=O)/C(=C/c2ccc(N3CCOCC3)cc2)NC1=S	6.3µM*	x	x	0%	x	x
Oc1ccc2c(c1)C1CCCC1(N1CCOCC1)O2 (stereo not drawn)	18µM*	-5	u	37%[38.3 µM]	-16%	4
COc1cccc(C(C(=O)NC2CCCCC2)N(C(=O)c2ccco2)c2ccc(-n3cnnn3)c(C)c2)c1 (stereo not drawn)	u	-100*	-17%	9%	-4%	3
C/C(=N/NC(=S)Nc1cccc(C)c1)c1cccc([N+](=O)[O-])c1	8.9µM*	x	x	2%	x	x
Nc1nnc(SCC(=O)Nc2cccc(F)c2)s1	x	x	x	x	x	-13
CC(=O)N1CCC[C@@]2(CCN(c3ccncc3)C2)C1	-5%	x	-1%	u	4%	x
O=C(CCC1CCCCC1)NCc1ccccn1	4%	u	32µM*	10%	2%	x
Clc1ccccc1CN1CCN(/N=C/C=C\c2ccco2)CC1	3.2µM*	x	x	13%	x	x
CS(=O)(=O)Nc1ccc(C2=NN(S(=O)(=O)c3ccccc3)C(c3cccs3)C2)cc1 (stereo not drawn)	u	x	x	-1%	x	x
COCCNC(=O)c1ccc(CN2CCc3ccccc3C2)cc1	8%	45	14µM*	14%	-5%	x
CN(C)c1ccnc(Oc2ccc(Cl)cc2)c1C#N	25µM*	73	32µM*	18%[38.3 µM]	-18%	11
O=C(CSc1nc2ccccc2s1)N1CCN(C(=O)c2ccco2)CC1	14µM*	-17	-27%	14%	0%	-9

From PubChem
